Each structure is given as a SMILES string. The whole screen tested about 310,000 compounds, of which about 14,000 (4.5%) showed an effect of 50% or more. The effect is printed as a negative number. This is one part of a sample in which strong results are shown more often than they occur.
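Note: peak tail current of the secondary pulse compared with the same well before compound.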

The experiment deals with human ether-à-go-go-related gene (hERG) potassium channel (human, UniProt Q12809). As to the kind of experiment: primary screen, population patch clamp on CHO cells stably expressing hERG; higher = less effect of the substance.
Chain of human ether-à-go-go-related gene (hERG) potassium channel (Q12809 whole entry, looked up): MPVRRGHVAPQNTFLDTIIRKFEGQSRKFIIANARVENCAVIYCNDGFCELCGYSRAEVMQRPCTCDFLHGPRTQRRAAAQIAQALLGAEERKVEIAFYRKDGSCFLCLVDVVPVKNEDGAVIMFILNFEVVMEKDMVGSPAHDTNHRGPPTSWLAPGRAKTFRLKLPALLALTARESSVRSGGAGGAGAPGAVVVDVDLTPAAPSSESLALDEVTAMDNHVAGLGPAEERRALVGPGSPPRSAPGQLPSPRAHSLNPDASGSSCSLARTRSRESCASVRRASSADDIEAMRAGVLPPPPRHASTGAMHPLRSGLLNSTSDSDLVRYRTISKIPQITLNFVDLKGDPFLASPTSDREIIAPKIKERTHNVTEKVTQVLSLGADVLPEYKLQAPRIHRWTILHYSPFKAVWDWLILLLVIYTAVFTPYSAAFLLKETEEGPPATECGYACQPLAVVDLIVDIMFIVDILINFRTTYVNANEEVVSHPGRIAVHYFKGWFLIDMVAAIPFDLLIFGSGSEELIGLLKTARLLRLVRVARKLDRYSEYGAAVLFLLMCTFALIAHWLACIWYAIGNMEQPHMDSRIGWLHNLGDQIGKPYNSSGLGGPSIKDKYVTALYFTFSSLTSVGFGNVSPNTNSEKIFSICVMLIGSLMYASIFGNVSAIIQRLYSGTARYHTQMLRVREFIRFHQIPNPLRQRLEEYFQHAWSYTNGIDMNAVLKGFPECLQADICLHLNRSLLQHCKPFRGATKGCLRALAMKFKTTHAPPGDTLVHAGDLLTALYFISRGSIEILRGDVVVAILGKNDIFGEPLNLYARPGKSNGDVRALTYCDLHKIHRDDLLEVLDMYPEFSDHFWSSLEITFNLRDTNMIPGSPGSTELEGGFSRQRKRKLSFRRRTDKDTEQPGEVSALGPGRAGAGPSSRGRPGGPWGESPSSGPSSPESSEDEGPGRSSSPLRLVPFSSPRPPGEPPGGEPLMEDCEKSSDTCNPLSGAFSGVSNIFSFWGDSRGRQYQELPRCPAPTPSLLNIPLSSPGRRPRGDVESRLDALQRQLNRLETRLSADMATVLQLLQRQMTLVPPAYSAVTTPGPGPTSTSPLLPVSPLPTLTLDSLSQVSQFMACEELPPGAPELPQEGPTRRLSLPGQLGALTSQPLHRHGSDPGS
Take `COc1ccc(-c2c[n+]3c(n2-c2ccccc2)SCC3)cc1.[Br-]`: the “hERG current change (%, negative = inhibition) at 10uM” value worked out at -45.7%.

For `CCCOc1ccccc1N/C(=N/c1nc(C)cc(C)n1)NC(=O)Nc1ccc(Cl)cc1`, the “hERG current change (%, negative = inhibition) at 10uM” value is -1.32%.

In the case of `COc1ccc(N(C(=O)COc2ccccc2)C2C=CS(=O)(=O)C2)cc1` (stereo not shown), the “hERG current change (%, negative = inhibition) at 10uM” value is -1.57%.

On to `COc1ccc(OC)c(NC(=O)Cn2c(CCC(=O)O)ccc2-c2ccccc2)c1`, for which the “hERG current change (%, negative = inhibition) at 10uM” value was -5.33%.

For the compound `COc1ccccc1C(=O)NC(=O)COC(=O)c1oc2ccccc2c1C`, the “hERG current change (%, negative = inhibition) at 10uM” value was 1.8%.

For `Cc1cc(C)n(-c2cc(N3CCN(C(=O)c4ccc(C(C)(C)C)cc4)CC3)ccc2[N+](=O)[O-])n1`, the “hERG current change (%, negative = inhibition) at 10uM” value is -34.4%.

Take `O=C(COC(=O)c1ccc(F)cc1F)NC1CC1`: the “hERG current change (%, negative = inhibition) at 10uM” value is 23%.

With `COc1cccc(OC)c1OCCCN1CCC(Cc2ccccc2)CC1.O=C(O)C(=O)O`, the “hERG current change (%, negative = inhibition) at 10uM” value is given as -80.6%.

For the compound `OCCNc1nc(N2CCCC2)nc(N2CCCC2)n1`, the “hERG current change (%, negative = inhibition) at 10uM” value was found to be -2.85%.

As to `O=C(N/C(=C/c1ccc(Br)cc1)C(=O)N1CCCC1)c1ccccc1F`, the “hERG current change (%, negative = inhibition) at 10uM” value is on record as -71.5%.

As for `CSC[C@H](NC(=O)Cc1c(C)c2cc3c(C)c(C)oc3cc2oc1=O)C(=O)N[C@@H](Cc1ccccc1)C(=O)O`, the “hERG current change (%, negative = inhibition) at 10uM” value is listed as 1.76%.

Consider `O=C(NCc1ccccc1Cl)C1CCN(c2cnccn2)CC1`, for which the “hERG current change (%, negative = inhibition) at 10uM” value is -4.12%.

On to `Nc1c(Cl)c(Cl)nc(C(=O)OCC(=O)NCc2ccccc2)c1Cl`, for which the “hERG current change (%, negative = inhibition) at 10uM” value worked out at -18.2%.

Regarding `COc1cccc(NC(=O)CN(C)C(=O)/C=C/c2cc(OC)ccc2OC)c1`, the “hERG current change (%, negative = inhibition) at 10uM” value is reported as -67.8%.

On to `CCNc1nc(OC)nc(SCC(=O)Nc2ccccc2)n1`, for which the “hERG current change (%, negative = inhibition) at 10uM” value is recorded as 17.2%.

On to `CC(C)=CCCC(C)CN1CCC(n2nccc2NC(=O)C2CCCC2)CC1` (stereo not shown), for which the “hERG current change (%, negative = inhibition) at 10uM” value is given as -70.8%.

Regarding `CCOc1ccc(C(NC(=O)c2ccco2)c2ccc(OC)c(OC)c2)cc1` (stereo not shown), the “hERG current change (%, negative = inhibition) at 10uM” value is -39.9%.

For `Br.CC(C)CC1CC(C)(c2csc(NNC(=O)c3ccccc3)n2)OC1=O` (stereo not shown), the “hERG current change (%, negative = inhibition) at 10uM” value is -74.5%.

On to `CS(=O)(=O)N(Cc1ccccc1)c1ccc(C(=O)Nc2cccnc2)cc1`, for which the “hERG current change (%, negative = inhibition) at 10uM” value is -5.96%.

Turning to `Nc1ncnc2c1ncn2C1O[C@H](CO)[C@@H](O)[C@@H]1O` (stereo partly shown), the “hERG current change (%, negative = inhibition) at 10uM” value was -8.74%.

Take `CCOC(=O)C1CCCN(C(=O)Cn2nc(C)n3c(cc4c(OC)cccc43)c2=O)C1` (stereo not shown): the “hERG current change (%, negative = inhibition) at 10uM” value was -6.37%.

With `Cc1ccc(CCNC(=O)C23CN(Cc4ccccc4)CC2C(c2cccc([N+](=O)[O-])c2)=NO3)cc1` (stereo not shown), the “hERG current change (%, negative = inhibition) at 10uM” value is recorded as -14.8%.

For `O=C(c1ccc2c3c(cccc13)CC2)C1CCCN(C(=O)c2ccc(=O)[nH]c2)C1` (stereo not shown), the “hERG current change (%, negative = inhibition) at 10uM” value is 4.99%.

For `Cc1cc(OCC(=O)NCCCn2ccnc2)c2c(C)c(C)c(=O)oc2c1`, the “hERG current change (%, negative = inhibition) at 10uM” value is given as -63.6%.

With `CCN1CCN(CCNC(=O)C2CCN(Cc3nc(-c4ccc(Cl)cc4)oc3C)CC2)CC1`, the “hERG current change (%, negative = inhibition) at 10uM” value is 1.11%.

For `O=C(NCC(c1ccco1)N1CCc2ccccc2C1)c1ccc(Br)cc1` (stereo not shown), the “hERG current change (%, negative = inhibition) at 10uM” value is listed as -12.6%.

Consider `Cc1ccc(N2C(=O)C(CN3CCOCC3)C2c2ccccc2)cc1` (stereo not shown), for which the “hERG current change (%, negative = inhibition) at 10uM” value stood at -26.5%.

Regarding `CN1CCN(CC(=O)N/N=C\c2c[nH]c3ccccc23)CC1`, the “hERG current change (%, negative = inhibition) at 10uM” value was 16.2%.

As to `O=C(CSc1nnc(-c2cccs2)n1-c1ccccc1)Nc1ccccc1`, the “hERG current change (%, negative = inhibition) at 10uM” value was -44.3%.

Consider `COc1ccc(Cl)cc1N/C(N)=N/c1nc(C)cc(C)n1`, for which the “hERG current change (%, negative = inhibition) at 10uM” value is on record as -84.2%.

On to `O=C(OCCOc1ccccc1Cl)c1ccc(-n2cnnn2)cc1`, for which the “hERG current change (%, negative = inhibition) at 10uM” value is recorded as -19.2%.

Consider `O=C(/C=C/c1ccccc1)OCC(=O)N1CCCC1`, for which the “hERG current change (%, negative = inhibition) at 10uM” value is 0.185%.

On to `CSc1cccc(NC(=S)N2CCC(N(C)C3CCCCC3)CC2)c1`, for which the “hERG current change (%, negative = inhibition) at 10uM” value is -64.4%.

Consider `COCCN(C(=O)CNC(=O)c1ccco1)C(C(=O)NC1CCCCC1)c1cccnc1` (stereo not shown), for which the “hERG current change (%, negative = inhibition) at 10uM” value is listed as 20.1%.

`COc1cccc(C(=O)NCc2nnc(SCC(=O)Nc3nccs3)n2-c2cccc(C)c2)c1`: the “hERG current change (%, negative = inhibition) at 10uM” value was -18.3%.

Turning to `Cc1ccc(CN2C(=O)c3ccccc3Sc3ccc(C(=O)NCCCN4CCOCC4)cc32)cc1`, the “hERG current change (%, negative = inhibition) at 10uM” value is -2.12%.

For the compound `O=C(c1ccco1)N1CCN(S(=O)(=O)c2cccc([N+](=O)[O-])c2)CC1`, the “hERG current change (%, negative = inhibition) at 10uM” value is listed as -20.7%.

As for `COc1ccc(/C=C(\C#N)C(=O)Nc2cc(S(=O)(=O)N3CCCCC3)ccc2N2CCCCC2)cc1`, the “hERG current change (%, negative = inhibition) at 10uM” value is listed as 6.92%.

`CN1/C(=C\C(=S)NC(=O)c2cccc(Br)c2)C(C)(C)c2ccccc21`: the “hERG current change (%, negative = inhibition) at 10uM” value was -7.85%.

As for `COc1ccccc1CN1CC(C(=O)NCCCc2ccc(F)cc2)CCC1=O` (stereo not shown), the “hERG current change (%, negative = inhibition) at 10uM” value is on record as -41%.

Turning to `CCCCn1c(O)c(N=NC(=O)c2ccccc2NS(=O)(=O)c2cccs2)c2ccccc21`, the “hERG current change (%, negative = inhibition) at 10uM” value was -2.54%.

Consider `CC(=O)c1cccc(Nc2cc(C)nc3ccccc23)c1.Cl`, for which the “hERG current change (%, negative = inhibition) at 10uM” value is -64%.

For the compound `COc1ccc(C2C(=O)N(C3CCCCC3)CC(=O)N2Cc2ccco2)cc1` (stereo not shown), the “hERG current change (%, negative = inhibition) at 10uM” value is recorded as -53.7%.

Take `C=C(C)CN=C1NN=C(c2cc(C)n(-c3ccc(C)cc3)c2C)CS1`: the “hERG current change (%, negative = inhibition) at 10uM” value is listed as 4.06%.

On to `CC(C)NC(=O)CSc1nc2[nH]ncc2c(=O)[nH]1`, for which the “hERG current change (%, negative = inhibition) at 10uM” value was 15.6%.

As to `CC(=O)c1cccc(NS(=O)(=O)c2ccc3c(c2)oc(=O)n3C)c1`, the “hERG current change (%, negative = inhibition) at 10uM” value is recorded as -6.14%.

Take `CCCC(c1nnnn1CC(=O)OCC)N(Cc1cc2c(C)cc(C)cc2[nH]c1=O)C1CCCC1` (stereo not shown): the “hERG current change (%, negative = inhibition) at 10uM” value was 22.1%.

On to `CSc1nnc(NC(=O)CCc2ccccc2)s1`, for which the “hERG current change (%, negative = inhibition) at 10uM” value is -6.33%.

`CN(C/C=C/c1ccccc1)C1CCCCC1`: the “hERG current change (%, negative = inhibition) at 10uM” value is recorded as -21.7%.

Consider `Cc1cc(C(=O)OCC(=O)NCCc2ccccc2)c2ccccc2n1`, for which the “hERG current change (%, negative = inhibition) at 10uM” value is -17.7%.

Take `O=c1oc2ccccc2cc1N1CCOCC1`: the “hERG current change (%, negative = inhibition) at 10uM” value was -7.08%.

Take `Cc1ccc(CSC2=Nc3ccccc3C3=NC(CC(=O)NCc4ccco4)C(=O)N23)cc1` (stereo not shown): the “hERG current change (%, negative = inhibition) at 10uM” value was -51.8%.

Turning to `CCCCCCCNC(=O)C1(CC2CC(c3cccc(Br)c3)=NO2)CCN(C(=O)Cc2ccc(F)cc2)CC1` (stereo not shown), the “hERG current change (%, negative = inhibition) at 10uM” value was -7.08%.

As for `COc1ccc(CNC(=O)C(C)n2ccc3cc(S(=O)(=O)N4CCCCCC4)ccc32)cc1` (stereo not shown), the “hERG current change (%, negative = inhibition) at 10uM” value is given as 1.82%.

For the compound `COc1ccc(C2N(Cc3ccccc3)CCN2Cc2ccccc2)cc1[N+](=O)[O-]`, the “hERG current change (%, negative = inhibition) at 10uM” value was -29.9%.

The values above are taken from article PMC4336329 (PLoS ONE, 2015).
